Assay outcomes from PubChem BioAssay.
Rows were chosen to be rich in hits. Some 9.1% of all compounds tested hit in one or more screens of this group.
D1 mod = allosteric modulators of human D1 dopamine receptor; B-score at 10 µM; 5.9% of 58,000 active; P21728; AID 641; HEK293 D1, CRE-luciferase, dopamine EC30 potentiation; actives deviate in either direction;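 active = luminescence count or its row- and column-corrected plate score outside the 99.7% band of the plate's sample wells, on either side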
M1 antagonist = blocks the rat M1 muscarinic receptor response to acetylcholine | 3.4% of 64,000 active | AID 628 | CHO-M1 cells, Fluo-4 calcium, ACh EC80 antagonist mode; active compounds read low | B-score at 10 µM;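 active = calcium fluorescence response, raw or row-and-column corrected B-score, differing from the plate sample mean either way at a set confidence level, mostly lower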
Target sequence (P08482 whole entry, looked up): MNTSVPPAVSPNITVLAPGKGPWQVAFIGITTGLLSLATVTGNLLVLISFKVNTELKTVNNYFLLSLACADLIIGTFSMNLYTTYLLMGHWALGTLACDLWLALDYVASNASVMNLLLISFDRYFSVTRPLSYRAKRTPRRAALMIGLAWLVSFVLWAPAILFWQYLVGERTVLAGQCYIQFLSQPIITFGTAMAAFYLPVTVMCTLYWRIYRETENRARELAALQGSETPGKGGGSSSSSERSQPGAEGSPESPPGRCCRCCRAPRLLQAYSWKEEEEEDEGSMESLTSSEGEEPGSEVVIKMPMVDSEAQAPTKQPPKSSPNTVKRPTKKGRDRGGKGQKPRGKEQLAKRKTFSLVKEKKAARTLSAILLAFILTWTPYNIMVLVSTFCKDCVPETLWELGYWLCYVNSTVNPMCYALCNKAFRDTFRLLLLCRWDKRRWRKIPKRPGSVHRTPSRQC
Htt clearance = mutant huntingtin protein clearance. HeLa Exon1htt(103Q)mCFP, aggregate imaging; zero = plate's median compound well. inhibition, % at 1.5 µM. 0.42% of 47,000 active. AID 853;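 active = inhibition of aggregate fluorescence above about 70%, also judged a hit by eye on the cell image, limit read from the data, passing the limit was not always enough; inconclusive = no rule stated for this call; inactive = not judged a hit on image review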;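 also: cells exposed to compound for three days before fixation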
M1 agonist = activates the M1 muscarinic receptor; CHO-M1 cells, Fluo-4 calcium fluorescence, agonist mode; active compounds read high; B-score at 10 µM; 3% of 64,000 active; AID 626;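 active = fluorescence rise, raw or as B-score row- and column-corrected plate score, outside the 99.7% band of its plate's samples, either direction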
M1 ag confirm = confirmation of rat M1 muscarinic receptor agonists; shares compounds with M1 agonist; CHO-M1 cells, Fluo-4 calcium fluorescence, agonist mode; actives lie on both sides; fluorescence change (max-min) at 10 µM; 19% of 1,700 active; AID 1488;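 active = fluorescence change differs from the solvent-only DMSO control mean at a set confidence level in both duplicate runs; inconclusive = differs from solvent-only control mean in just one of two runs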;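 also: an EC20 dose of acetylcholine follows compound addition during the same imaging run; raw fluorescence intensity difference in instrument units with no normalization to controls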
M4 ag counter = rat M4 muscarinic agonism, M1 counter-screen; AID 1741; CHO M4/Gqi5 cells, Fluo-4 calcium fluorescence, agonist mode; actives lie on both sides; 9% of 1,700 active; shares compounds with M1 agonist; fluorescence change (max-min) at 10 µM;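 active = fluorescence change differing from the plate's solvent-only control wells at 99.7% confidence in both duplicates, whether higher or lower; inconclusive = differs from solvent controls in only one of two duplicates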
* hit, by the source's call; u = inconclusive; x = not tested or not shown.

SMILES	D1 mod	M1 antagonist	Htt clearance	M1 agonist	M1 ag confirm	M4 ag counter
Cc1cccc(N=c2oc3cc(O)ccc3cc2C(N)=O)c1	-1	-0.033	x	5.4*	24	10
Cc1ccc(CSC2=NCCN2C(=O)c2ccco2)cc1	0.74	0.0085	x	1.3	x	x
O=C(CCCOc1ccccc1)N1CCN(c2ccccc2)CC1	x	x	2	x	x	x
CC(C)n1c2ccccc2c2nc3ccccc3nc21	2.4	0.079	x	0.1	x	x
N#Cc1c(-c2ccc3c(c2)OCO3)csc1N	x	-0.048	x	3.2*	-0.042	-29
O=C(C1CCN(S(=O)(=O)c2cccc3cccnc23)CC1)N1CCN(c2ccc(Cl)cc2)CC1	-1.7	-2.2	x	3.4*	-19	-8.4
CCCc1cc(=O)oc2cc3occ(C)c3cc12	0.91	-1.1	-14	2.7*	-26	u
CN(C)c1nc(SCCOC(=O)COc2ccc(Cl)cc2Cl)nc(N(C)C)n1	1.2	-1.2	x	2*	11	u
COC(=O)C(NC(=O)c1ccc(C)cc1)(Nc1cccc(C)n1)C(F)(F)F (configuration not stated)	x	x	39	x	x	x
CCCNS(=O)(=O)c1ccc(CCC(=O)N2CCCCC2)cc1	-0.36	1.1	x	4.8*	u	-49
COC(=O)c1ccc(CSc2nnc3c(Cl)cc(Cl)cn23)o1	-0.82	-0.8	-43	-0.35	x	x
O=C(NCc1nc2ccccc2[nH]1)c1ccco1	-0.74	0.13	x	0.84	x	x
c1csc(CCNc2ncnc3sc4c(c23)CCC4)c1	x	-1.3*	x	3.9*	3.1	-21
NC(=O)CCn1c(=O)oc2ccccc21	0.58	0.0073	14	-0.84	x	x
COC(=O)c1nc(-c2ccccc2)oc1N(C)C	2.6	1.5	x	-1.6	x	x
CCOC(=O)C1=C(C)OC(N)=C(C#N)C1c1c(C)nn(-c2ccc(C)cc2)c1Cl (configuration not stated)	-0.96	0.14	x	3.4*	1	-13
Cc1ccc(CN(C)CCc2ccccn2)cc1	-0.078	-1.2	-49	-0.18	x	x
CSCc1cc(N2CCOCC2)nc(SCc2ccc(Cl)c(Cl)c2)n1	x	x	-8	x	x	x
COc1ccc(CNC(=O)c2ccc(=O)oc2)cc1OC	0.0028	-0.12	0	-0.079	x	x
CN(C)c1ccc(C2C=C(c3ccc(Cl)cc3OC(F)F)Nc3ncnn32)cc1 (configuration not stated)	-0.18	0.012	x	18*	85*	60
CCOC(=O)c1c(-c2ccccc2)nnn1-c1nc(OCC)nc(N2CCCCC2)n1	-0.76	-1.9	x	6.6*	-29*	u
COc1ccc(OC)c(N(CC(=O)Nc2cccnc2)S(=O)(=O)c2ccc(OC)c(OC)c2)c1	x	-0.95	6	2.2*	-12	u
COc1ccc(OC)c(N(CC(=O)Nc2ccc3c(c2)OCO3)S(=O)(=O)c2ccccc2)c1	-2	0.5	x	2.8*	u	u
CCn1cc(C(=O)Nc2ccc3c(c2)OCCO3)c2cc(OC)c(OC)cc2c1=O	-0.91	-0.0093	x	4.1*	u	-47
CCOC(=O)c1ccc(N2C(=O)c3n[nH]c(C)c3C2c2ccc(OC)cc2)cc1 (configuration not stated)	0.35	1	42	-0.052	x	x
SMILES	D1 mod	M1 antagonist	Htt clearance	M1 agonist	M1 ag confirm	M4 ag counter
O=C(Cn1ccc2ccccc2c1=O)NCCC(=O)N1CCN(C2CCCCC2)CC1	-0.88	-0.86	48	17*	-1.5	-25
O=C(Nc1nccs1)c1cc(N2CCOCC2)nc2ccccc12	0.17	-0.44	x	3.1*	-9	-29
CCOC(=O)Cc1csc(SCc2nc3sc4c(c3c(=O)[nH]2)CCC4)n1	x	x	48	x	x	x
Clc1ccc2c(c1)CNc1c(ncnc1N1CCOCC1)O2	-0.64	-2*	-54	2.7*	u	-74
CCCOC1CCCN(C(=O)c2cc(Cl)c(Cl)cc2C(=O)O)C1 (configuration not stated)	0.19	-3.4*	x	37*	329*	-24
Cc1nn2c(-c3cccc(NC(=O)c4ccco4)c3)nnc2c2ccccc12	-3.3	-1	-30	5.8*	-16	u
